Laboratory results reported in PubChem BioAssay (Tox21).
Inconclusive results are not listed. Entries that show only a call come without a potency. Active and inactive are the calls of the source. Unless noted, calls follow the shape of the dose curve; as a rule, active = well fitted curve in the direction sought with a large enough effect in the repeat runs; inconclusive = weak or mixed curves; inactive = no such curve, though single readings can be large; an effect the other way counts as inactive or inconclusive.

Legend:
[1] = qHTS assay to test for compound auto fluorescence at 535 nm (green) in HEK293 cells (AID 720680)
[2] = qHTS assay to test for compound auto fluorescence at 460 nm (blue) in HEK293 cell free culture (AID 720681)
Method in brief: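 Compounds were added to cell-free DMEM with 10% FBS and fluorescence read directly. The blue channel used 405 nm excitation and 460 nm emission, with triamterene as the reference fluorophore.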

[3] = qHTS assay to test for compound auto fluorescence at 535 nm (green) in HEK293 cell free culture (AID 720682)
Method in brief: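 Read-out: 485/535 nm fluorescence intensity, calibrated against fluorescein. Medium only (DMEM + 10% FBS, no cells); test compound or DMSO vehicle added by pintool before plate reading.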

[4] = qHTS assay to test for compound auto fluorescence at 590 nm (red) in HEK293 cell free culture (AID 720683)
Method in brief: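 Cell-free wells of DMEM with 10% FBS received compound, and intrinsic fluorescence was read at excitation/emission 540/590 nm. Values expressed as equivalence to Rose Bengal sodium.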

[5] = qHTS assay to test for compound auto fluorescence at 590 nm (red) in HepG2 cell free culture (AID 720684)
Method in brief: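 Compound was pinned into wells holding MEM with 10% FBS and no cells, and red fluorescence was read at Ex/Em 540/590 nm. Signal is expressed as auto fluorescence equivalency relative to Rose Bengal sodium.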

[6] = qHTS assay to test for compound auto fluorescence at 460 nm (blue) in HepG2 cell free culture (AID 720685)
Method in brief: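 Compound (23 nL) or DMSO pinned into cell-free MEM with 10% FBS; blue fluorescence read at 405/460 nm excitation/emission, expressed as auto-fluorescence equivalency to triamterene.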

[7] = qHTS assay to test for compound auto fluorescence at 535 nm (green) in HepG2 cell free culture (AID 720686)
[8] = qHTS assay to test for compound auto fluorescence at 460 nm (blue) in HepG2 cells (AID 720687)
Method in brief: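 HepG2 cells in MEM with 10% FBS, attached overnight at 37 C, were exposed to compound or DMSO for 1 hr at 37 C, 5% CO2. Blue fluorescence was read at 405/460 nm, with triamterene as reference fluorophore.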

[9] = biological target: Glucocorticoid receptor (Homo sapiens) (UniProt P04150); assay: qHTS assay to identify small molecule agonists of the glucocorticoid receptor (GR) signaling pathway (AID 720691; active = well fitted activation curve with a large enough effect in the signal ratio in the repeat runs, not every such curve was filed as active; the % refers to the signal ratio); details: GR-bla HeLa, beta-lactamase reporter ratio, 18 h; activation: at 62.4 µM (top of the series)
Chain of Glucocorticoid receptor (Homo sapiens) (P04150 whole entry, looked up): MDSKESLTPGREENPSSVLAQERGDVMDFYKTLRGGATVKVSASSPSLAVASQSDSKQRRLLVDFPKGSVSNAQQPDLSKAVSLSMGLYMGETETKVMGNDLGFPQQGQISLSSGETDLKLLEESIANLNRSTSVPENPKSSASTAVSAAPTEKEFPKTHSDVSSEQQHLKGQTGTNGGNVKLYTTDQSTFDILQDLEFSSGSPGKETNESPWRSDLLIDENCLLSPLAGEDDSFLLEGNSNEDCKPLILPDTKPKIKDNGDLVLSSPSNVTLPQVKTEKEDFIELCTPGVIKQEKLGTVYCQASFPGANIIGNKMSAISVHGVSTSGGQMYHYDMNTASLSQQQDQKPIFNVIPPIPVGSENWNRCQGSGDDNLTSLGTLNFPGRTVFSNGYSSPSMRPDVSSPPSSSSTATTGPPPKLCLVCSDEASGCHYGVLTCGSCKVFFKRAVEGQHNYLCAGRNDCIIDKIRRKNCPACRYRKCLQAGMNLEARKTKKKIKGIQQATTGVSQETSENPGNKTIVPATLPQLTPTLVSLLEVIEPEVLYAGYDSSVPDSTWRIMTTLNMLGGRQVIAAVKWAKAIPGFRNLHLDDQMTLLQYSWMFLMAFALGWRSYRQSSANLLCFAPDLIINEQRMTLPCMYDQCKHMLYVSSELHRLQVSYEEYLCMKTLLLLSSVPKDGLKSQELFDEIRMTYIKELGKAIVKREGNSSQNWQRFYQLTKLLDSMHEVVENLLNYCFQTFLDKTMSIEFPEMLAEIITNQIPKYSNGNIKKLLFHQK
Method in brief: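 Reporter read-out: fluorescence intensity following 2 h room-temperature LiveBLAzer B/G FRET substrate loading. Prior step: GR-bla HeLa cells held 4 h, then treated 18 h at 37 C.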

[10] = biological target: Glucocorticoid receptor (Homo sapiens) (UniProt P04150); assay: qHTS assay to identify small molecule antagonists of the glucocorticoid receptor (GR) signaling pathway (AID 720692; active = well fitted inhibition curve with a large enough effect in the signal ratio in the repeat runs, not every such curve was filed as active; the % refers to the signal ratio; also: potency is read from the fitted curve at half-maximal effect)
Method in brief: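 Dexamethasone (5 nM final) stimulated a stably integrated GRE-beta-lactamase reporter in HeLa cells during 18 h co-incubation with compounds; signal was quantified as fluorescence intensity of B/G FRET substrate after 2 h.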

[11] = qHTS assay to identify small molecule antagonists of the glucocorticoid receptor (GR) signaling pathway - cell viability counter screen (AID 720693); also: nearly all actives have a fitted effect of over 55% in size
[12] = qHTS assay for identifying genotoxic compounds that show differential cytotoxicity against isogenic chicken DT40 cell lines with known DNA damage response pathways - wild type cell line (AID 743012); also: nearly all actives have a fitted effect of over 60% in size; also: potency is read from the fitted curve at half-maximal effect
Method in brief: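 Using parental DT40 (300 cells/well), compounds delivered in DMSO incubate 40 h at 37 C/5% CO2. CellTiter-Glo reagent then stands 30 min at room temperature, and luminescence gives cell viability.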

[13] = qHTS assay for identifying genotoxic compounds that show differential cytotoxicity against isogenic chicken DT40 cell lines with known DNA damage response pathways - Rev3 mutant cell line (AID 743014); also: nearly all actives have a fitted effect of over 55% in size; also: potency is read from the fitted curve at half-maximal effect
[14] = qHTS assay for identifying genotoxic compounds that show differential cytotoxicity against isogenic chicken DT40 cell lines with known DNA damage response pathways - Rad54/Ku70 mutant cell line (AID 743015); also: nearly all actives have a fitted effect of over 60% in size; also: potency is read from the fitted curve at half-maximal effect
[15] = qHTS assay to identify small molecule antagonists of the androgen receptor (AR) signaling pathway - cell viability counter screen (AID 743033; also: nearly all actives have a fitted effect of over 45% in size)
[16] = biological target: Androgen receptor (Homo sapiens) (UniProt P10275); assay: qHTS assay to identify small molecule antagonists of the androgen receptor (AR) signaling pathway (AID 743035; active = well fitted inhibition curve with a large enough effect in the signal ratio in the repeat runs, not every such curve was filed as active; the % refers to the signal ratio)
Chain of Androgen receptor (Homo sapiens) (P10275 whole entry, looked up): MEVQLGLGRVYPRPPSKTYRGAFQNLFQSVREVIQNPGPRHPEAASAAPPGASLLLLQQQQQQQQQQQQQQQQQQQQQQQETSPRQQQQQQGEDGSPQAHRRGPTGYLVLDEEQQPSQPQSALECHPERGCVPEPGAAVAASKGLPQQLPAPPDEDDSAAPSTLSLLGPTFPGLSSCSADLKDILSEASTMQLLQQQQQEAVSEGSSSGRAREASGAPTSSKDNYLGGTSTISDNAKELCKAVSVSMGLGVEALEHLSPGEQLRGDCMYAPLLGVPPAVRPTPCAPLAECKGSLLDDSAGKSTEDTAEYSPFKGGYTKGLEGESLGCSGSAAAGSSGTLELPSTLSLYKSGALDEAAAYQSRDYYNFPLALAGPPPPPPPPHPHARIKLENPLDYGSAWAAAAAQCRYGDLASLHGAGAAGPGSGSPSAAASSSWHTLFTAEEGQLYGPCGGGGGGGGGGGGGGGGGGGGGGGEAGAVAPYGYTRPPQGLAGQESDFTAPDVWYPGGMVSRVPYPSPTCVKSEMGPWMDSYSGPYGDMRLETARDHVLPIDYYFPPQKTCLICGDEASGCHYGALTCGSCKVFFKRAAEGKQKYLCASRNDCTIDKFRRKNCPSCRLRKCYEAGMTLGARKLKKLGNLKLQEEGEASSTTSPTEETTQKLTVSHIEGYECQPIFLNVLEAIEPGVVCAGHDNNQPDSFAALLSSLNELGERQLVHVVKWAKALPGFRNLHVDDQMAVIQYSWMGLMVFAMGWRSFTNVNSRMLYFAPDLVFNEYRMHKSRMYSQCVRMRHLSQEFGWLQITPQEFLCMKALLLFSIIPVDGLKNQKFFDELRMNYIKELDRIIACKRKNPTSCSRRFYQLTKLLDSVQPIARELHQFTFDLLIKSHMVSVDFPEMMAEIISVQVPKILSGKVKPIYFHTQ
Method in brief: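 Using qHTS, AR-UAS-bla GripTite HEK293 cells received compound, then R1881, and were cultured 16 h at 37C/5% CO2 before a 2 h room-temperature LiveBLAzer B/G FRET substrate step and fluorescence measurement.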

[17] = biological target: Androgen receptor (Homo sapiens) (UniProt P10275); assay: qHTS assay to identify small molecule agonists of the androgen receptor (AR) signaling pathway using the MDA cell line (AID 743040; also: nearly all actives have a fitted effect of over 20% in size; also: potency is read from the fitted curve at half-maximal effect)
Method in brief: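 MDA-kb2 breast carcinoma cells carrying MMTV-luciferase (responsive to AR and GR), plated 5 h then treated 16 h with compounds at 37C, 0% CO2. Read-out was ONE-Glo luminescence after 30 min at room temperature.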

[18] = qHTS assay to identify small molecule antagonists of the androgen receptor (AR) signaling pathway using the MDA cell line - cell viability counter screen (AID 743041; also: nearly all actives have a fitted effect of over 45% in size)
Method in brief: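 MDA-kb2 AR-luc cells (MMTV-luciferase, AR/GR responsive) treated with compounds plus R1881 agonist for 16 h at 37C. CellTiter-Fluor added at 15.5 h; fluorescence read after 30 min in the same wells.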

[19] = biological target: Androgen receptor (Homo sapiens) (UniProt P10275); assay: qHTS assay to identify small molecule antagonists of the androgen receptor (AR) signaling pathway using the MDA cell line (AID 743042; also: nearly all actives have a fitted effect of over 55% in size)
Method in brief: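 MDA-kb2 breast carcinoma cells carrying MMTV-luciferase (AR/GR responsive) were co-treated with compounds and the agonist R1881 for 16 h at 37C. Inhibition read as ONE-Glo luminescence; CellTiter-Fluor fluorescence measured in parallel for cytotoxicity.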

[20] = biological target: Androgen receptor (Homo sapiens) (UniProt P10275); assay: qHTS assay to identify small molecule agonists of the androgen receptor (AR) signaling pathway (AID 743036; active = well fitted activation curve with a large enough effect in the signal ratio in the repeat runs, with a control signal flat, not every such curve was filed as active; the % refers to the signal ratio)
Method in brief: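 HEK293 cells stably carrying a UAS-driven beta-lactamase reporter (GeneBLAzer AR-UAS-bla-GripTite) were plated at 2,000 cells/well, rested 4 h at 37C, then exposed to compounds in DMSO for 16 h. LiveBLAzer B/G FRET substrate was added for 2 h at room temperature; fluorescence read.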

| SMILES | Potency [1] | Potency [2] | Potency [3] | Potency [4] | Potency [5] | outcome [6] | Potency [7] | outcome [8] | Potency [9] | Potency [10] | Potency [11] | Potency [12] | Potency [13] | Potency [14] | Potency [15] | Potency [16] | Potency [17] | Potency [18] | Potency [19] | Potency [20] |
| --- | --- | --- | --- | --- | --- | --- | --- | --- | --- | --- | --- | --- | --- | --- | --- | --- | --- | --- | --- | --- |
| CC1(C)S[C@@H]2[C@H](NC(=O)[C@H](NC(=O)N3CCN(S(C)(=O)=O)C3=O)c3ccccc3)C(=O)N2[C@H]1C(=O)O | inactive | inactive | inactive | inactive | inactive | inactive | inactive | inactive | inactive | inactive | inactive | inactive | inactive | inactive | inactive | inactive | 29.8 µM (active) | inactive | inactive | – |
| CN[C@@H]1[C@H](O[C@H]2[C@H](O[C@H]3[C@H](O)[C@@H](O)[C@H](N=C(N)N)[C@@H](O)[C@@H]3N=C(N)N)O[C@@H](C)[C@]2(O)CO)O[C@@H](CO)[C@H](O)[C@H]1O | inactive | inactive | inactive | inactive | inactive | inactive | inactive | inactive | inactive | inactive | inactive | inactive | inactive | inactive | inactive | inactive | inactive | inactive | inactive | – |
| COC(F)(F)C(Cl)Cl | inactive | inactive | inactive | inactive | inactive | inactive | inactive | inactive | inactive | inactive | inactive | inactive | inactive | inactive | inactive | – | inactive | inactive | inactive | inactive |
| CN1CCN(C(c2ccccc2)c2ccc(Cl)cc2)CC1 (stereo not given) | inactive | inactive | inactive | inactive | inactive | inactive | inactive | inactive | inactive | inactive | inactive | 9.02 µM (active) | 10.1 µM (active) | 11.4 µM (active) | inactive | – | – | inactive | – | – |
| CC(=O)N[C@@H]([C@@H](O)[C@H](O)[C@H](O)CO)[C@@H](O)CC(=O)C(=O)O | inactive | inactive | inactive | inactive | inactive | inactive | inactive | inactive | inactive | inactive | inactive | inactive | inactive | inactive | inactive | – | – | inactive | – | – |
| CCN(CC)CCC(=O)N1c2ccccc2Sc2ccc(C(F)(F)F)cc21 | inactive | inactive | inactive | inactive | inactive | inactive | inactive | inactive | inactive | 23.9 µM (active) | inactive | 5.96 µM (active) | 10.6 µM (active) | 8.41 µM (active) | inactive | – | – | – | – | – |
| C[C@]12CC[C@@H]3c4ccc(OS(=O)(=O)O)cc4CC[C@H]3[C@@H]1CCC2=O | inactive | inactive | inactive | inactive | inactive | inactive | inactive | inactive | inactive | inactive | inactive | inactive | inactive | inactive | inactive | – | – | inactive | – | – |
| O=C(OC[C@H]1O[C@](O)(COC(=O)c2cccnc2)[C@@H](OC(=O)c2cccnc2)[C@@H]1OC(=O)c1cccnc1)c1cccnc1 | inactive | inactive | inactive | inactive | inactive | inactive | inactive | inactive | inactive | inactive | inactive | inactive | inactive | inactive | inactive | inactive | inactive | inactive | inactive | inactive |
| CCCC(=O)Nc1ncnc2c1ncn2[C@@H]1O[C@@H]2COP(=O)(O)O[C@H]2[C@H]1OC(=O)CCC | inactive | inactive | inactive | inactive | inactive | inactive | inactive | inactive | inactive | inactive | inactive | inactive | inactive | inactive | inactive | – | – | inactive | – | – |
| Cc1cccc(C)c1Nc1ncccc1C(=O)O | inactive | inactive | inactive | inactive | inactive | inactive | inactive | inactive | inactive | inactive | inactive | inactive | inactive | inactive | inactive | – | inactive | inactive | inactive | – |
| CCOC(=O)CN[C@@H](C(=O)N1CC[C@H]1C(=O)NCc1ccc(/C(N)=N/O)cc1)C1CCCCC1 | inactive | inactive | inactive | inactive | inactive | inactive | inactive | inactive | inactive | inactive | inactive | inactive | inactive | inactive | inactive | – | – | inactive | – | – |
| OCC(O)COc1ccc(Cl)cc1 (stereo not given) | inactive | inactive | inactive | inactive | inactive | inactive | inactive | inactive | inactive | inactive | inactive | inactive | inactive | inactive | inactive | inactive | inactive | inactive | inactive | inactive |
